According to PubChem BioAssay AID1159580 (chemical genetic matrix, 2015):
The whole screen tested about 5,500 compounds, of which about 2,000 (36%) were called active. Inconclusive results (about 18%) are left out. Cut-off read from the data, not from the text of the source: active = normalized growth mostly below about 0.91 (no sharp cut-off); inconclusive = no clear call, values can overlap the other calls; inactive = mostly above about 0.92. Some of the results follow.

Test: chemical genetic growth profiling, strain panel (AID 1159580);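 note: tested at 20 µM; growth read once vehicle control cultures reached saturation at 30 °C; 1 = growth at the plate median or of vehicle wells; lower values mean less growth of the strain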
Conditions: S. cerevisiae deletion strains, growth OD
[1] = locus YAR019C, strain CDC15, active compounds read low
[2] = locus YBL105C, strain PKC1, active compounds read low
[3] = locus YBR135W, strain CKS1, active compounds read low
[4] = locus YBR136W, strain MEC1, active compounds read low
[5] = locus YBR160W, strain CDC28, active compounds read low
[6] = locus YDL017W, strain CDC7, active compounds read low
[7] = locus YDL028C, strain MPS1, active compounds read low
[8] = locus YDL101C, strain DUN1, active compounds read low
[9] = locus YDL108W, strain KIN28, active compounds read low
[10] = locus YDL132W, strain cdc53, active compounds read low
[11] = locus YDL214C, strain PRR2, active compounds read low
[12] = locus YDR052C, strain DBF4, active compounds read low
[13] = locus YDR054C, strain cdc34, active compounds read low
[14] = locus YDR226W, strain ADK1, active compounds read low
[15] = locus YDR477W, strain SNF1, active compounds read low
[16] = locus YER123W, strain YCK3, active compounds read low
[17] = locus YER133W, strain GLC7, active compounds read low
[18] = locus YFL009W, strain cdc4, active compounds read low
[19] = locus YFL029C, strain CAK1, active compounds read low
[20] = locus YFR003C, strain YPI1, active compounds read low
[21] = locus YFR019W, strain FAB1, active compounds read low
[22] = locus YFR028C, strain CDC14, active compounds read low
[23] = locus YGR040W, strain KSS1, active compounds read low
[24] = locus YGR052W, strain FMP48, active compounds read low
[25] = locus YGR092W, strain DBF2, active compounds read low
[26] = locus YHR030C, strain SLT2, active compounds read low
[27] = locus YHR079C, strain IRE1, active compounds read low
[28] = locus YHR082C, strain KSP1, active compounds read low
[29] = locus YHR205W, strain SCH9, active compounds read low
[30] = locus YIL147C, strain SLN1, active compounds read low
[31] = locus YJL095W, strain BCK1, active compounds read low
[32] = locus YJL128C, strain PBS2, active compounds read low
[33] = locus YJL157C, strain FAR1, active compounds read low
[34] = locus YJR016C, strain ILV3, active compounds read low
[35] = locus YJR066W, strain TOR1 (second series), active compounds read low
[36] = locus YJR066W, strain TOR1, active compounds read low
[37] = locus YKL048C, strain ELM1, active compounds read low
[38] = locus YKL067W, strain YNK1, active compounds read low
[39] = locus YKL101W, strain HSL1, active compounds read low
[40] = locus YKL193C, strain SDS22, active compounds read low
[41] = locus YKL203C, strain TOR2, active compounds read low
[42] = locus YLR113W, strain HOG1, active compounds read low
[43] = locus YLR133W, strain CKI1, active compounds read low
[44] = locus YLR403W, strain SFP1, active compounds read low
[45] = locus YML070W, strain DAK1, active compounds read low
[46] = locus YMR001C, strain CDC5, active compounds read low
[47] = locus YMR205C, strain PFK2 (second series), active compounds read low
[48] = locus YMR277W, strain FCP1, active compounds read low
[49] = locus YNL006W, strain LST8, active compounds read low
[50] = locus YNL020C, strain ARK1, active compounds read low
[51] = locus YNL161W, strain CBK1, active compounds read low
[52] = locus YNL183C, strain NPR1, active compounds read low
[53] = locus YNL207W, strain RIO2, active compounds read low
[54] = locus YNL222W, strain SSU72, active compounds read low
[55] = locus YNL307C, strain MCK1 (second series), active compounds read low
[56] = locus YOL078W, strain AVO1, active compounds read low
[57] = locus YOL136C, strain PFK27, active compounds read low
[58] = locus YOR061W, strain CKA2, active compounds read low
[59] = locus YOR119C, strain RIO1, active compounds read low
[60] = locus YOR231W, strain MKK1, active compounds read low
[61] = locus YOR329C, strain SCD5, active compounds read low
[62] = locus YPL031C, strain PHO85, active compounds read low
[63] = locus YPL153C, strain RAD53, active compounds read low
[64] = locus YPL204W, strain HRR25, active compounds read low
[65] = locus YPL209C, strain IPL1, active compounds read low
[66] = locus YPL256C, strain CLN2, active compounds read low
[67] = locus YPR025C, strain CCL1, active compounds read low
[68] = locus YPR106W, strain ISR1, active compounds read low
[69] = locus YPR111W, strain DBF20, active compounds read low
[70] = strain NNK1, active compounds read low
[71] = strain TSCII, active compounds read low

Measured: normalized growth

CCCc1cnc(N2CCN(CC(=O)N(c3ccccc3)C3CCCCC3)CC2)nc1
inactive: [1] 0.995 | [2] 0.985 | [3] 0.992 | [4] 0.985 | [5] 0.984 | [6] 0.991 | [7] 0.997 | [8] 0.986 | [9] 0.99 | [10] 0.992 | [11] 0.997 | [12] 0.989 | [13] 0.974 | [14] 0.985 | [15] 0.999 | [16] 0.997 | [17] 1 | [18] 0.989 | [19] 0.993 | [20] 0.988 | [21] 1 | [22] 0.999 | [23] 0.985 | [24] 1.09 | [25] 1 | [26] 1.05 | [27] 1.03 | [28] 1.09 | [29] 0.97 | [30] 0.99 | [31] 1.05 | [32] 0.985 | [33] 0.981 | [34] 1 | [35] 0.995 | [36] 1.07 | [37] 0.969 | [38] 1 | [39] 0.993 | [40] 0.99 | [41] 1.05 | [42] 0.949 | [43] 0.997 | [44] 0.977 | [45] 1.03 | [46] 0.991 | [47] 1.01 | [48] 0.994 | [49] 0.988 | [50] 0.997 | [51] 0.99 | [52] 1.04 | [53] 0.997 | [54] 0.995 | [55] 1 | [56] 0.994 | [57] 0.985 | [58] 1.01 | [59] 1.04 | [60] 0.992 | [61] 0.986 | [62] 1 | [63] 0.998 | [64] 0.981 | [65] 0.98 | [66] 0.968 | [67] 0.99 | [68] 0.979 | [69] 0.976 | [70] 0.99 | [71] 0.992

Cc1ccc2c(c1)CCCN2CC(=O)N(c1ccccc1)C1CCCCC1
inactive: [1] 0.989 | [2] 0.978 | [3] 0.986 | [4] 0.986 | [5] 0.978 | [6] 0.982 | [7] 0.994 | [8] 0.984 | [9] 0.986 | [10] 0.987 | [11] 0.943 | [12] 0.991 | [13] 0.975 | [14] 0.992 | [15] 0.951 | [16] 0.928 | [17] 0.951 | [18] 0.989 | [19] 0.986 | [20] 0.986 | [21] 0.961 | [22] 0.976 | [23] 0.923 | [24] 0.994 | [25] 0.948 | [26] 0.966 | [27] 0.965 | [28] 0.991 | [29] 0.991 | [30] 0.991 | [31] 0.965 | [32] 0.932 | [33] 0.944 | [34] 0.985 | [35] 0.928 | [36] 0.999 | [37] 0.945 | [38] 0.946 | [39] 0.912 | [40] 0.974 | [41] 0.999 | [43] 0.937 | [44] 0.935 | [45] 0.912 | [46] 0.991 | [47] 0.955 | [48] 0.99 | [49] 0.992 | [50] 0.943 | [51] 0.983 | [52] 0.941 | [53] 0.98 | [54] 0.983 | [55] 0.948 | [56] 0.99 | [57] 0.925 | [58] 0.956 | [59] 1 | [60] 0.907 | [61] 0.995 | [62] 0.95 | [63] 0.936 | [64] 0.957 | [65] 0.98 | [66] 0.884 | [67] 0.991 | [68] 0.97 | [69] 0.964 | [70] 0.973 | [71] 0.987
active: [42] 0.836

CN(C)C(=O)Oc1cc(OC(=O)N(C)C)cc(C(O)CNC(C)(C)C)c1 (configuration not stated)
inactive: locus YAL021C, strain ccr4, active compounds read low 1.02 | locus YAL026C, strain drs2, active compounds read low 1.03 | locus YAL030W, strain snc1, active compounds read low 1.02 | locus YBL061C, strain skt5, active compounds read low 1.02 | locus YBR009C, strain hhf1, active compounds read low 1.04 | locus YBR023C, strain chs3, active compounds read low 1.02 | locus YBR171W, strain sec66, active compounds read low 1.03 | locus YBR231C, strain swc5, active compounds read low 1.03 | locus YBR279W, strain paf1, active compounds read low 1.02 | locus YCL011C, strain gbp2, active compounds read low 1.03 | locus YCL016C, strain dcc1, active compounds read low 1.03 | locus YCL061C, strain MRC1, active compounds read low 1.03 | locus YCL069W, strain vba3, active compounds read low 1.03 | locus YCR088W, strain abp1, active compounds read low 1.03 | locus YDL005C, strain med2, active compounds read low 1.03 | locus YDL040C, strain nat1, active compounds read low 1.04 | locus YDR001C, strain nth1, active compounds read low 1.03 | locus YDR069C, strain doa4, active compounds read low 1.03 | locus YDR137W, strain rgp1, active compounds read low 1.04 | locus YDR159W, strain sac3, active compounds read low 1.05 | locus YDR195W, strain ref2 1.02 | locus YDR297W, strain sur2, active compounds read low 1.02 | locus YDR334W, strain swr1, active compounds read low 1.04 | locus YDR335W, strain msn5, active compounds read low 1.03 | locus YDR392W, strain spt3, active compounds read low 0.947 | locus YEL003W, strain gim4, active compounds read low 1.02 | locus YEL037C, strain rad23, active compounds read low 1.03 | locus YEL061C, strain CIN8 (second series), active compounds read low 1.03 | locus YER015W, strain faa2, active compounds read low 1.03 | locus YER016W, strain bim1, active compounds read low 1.04 | locus YER111C, strain swi4, active compounds read low 1.03 | locus YER155C, strain BEM2 (second series), active compounds read low 1.03 | locus YFR010W, strain ubp6, active compounds read low 1.03 | locus YGL167C, strain pmr1, active compounds read low 1.03 | locus YGL173C, strain kem1, active compounds read low 1.04 | locus YGL227W, strain vid30, active compounds read low 1.04 | locus YGL240W, strain doc1, active compounds read low 1.03 | locus YGL253W, strain hxk2, active compounds read low 1.03 | locus YHR013C, strain ard1, active compounds read low 1.02 | locus YHR027C, strain rpn1, active compounds read low 1.04 | [26] 0.977 | [27] 0.991 | locus YHR142W, strain chs7, active compounds read low 1.02 | locus YJL092W, strain hpr5, active compounds read low 1.02 | locus YJL095W, strain BCK1 (second series), active compounds read low 1.03 | [31] 1.01 | locus YJL115W, strain asf1, active compounds read low 1.03 | locus YJL129C, strain trk1, active compounds read low 1.04 | locus YJL154C, strain vps35, active compounds read low 1.03 | locus YJL164C, strain tpk1, active compounds read low 1.01 | locus YJL166W, strain qcr8, active compounds read low 1.02 | locus YJL187C, strain SWE1, active compounds read low 1.02 | [36] 0.921 | locus YKL160W, strain elf1, active compounds read low 1.01 | locus YKR026C, strain gcn3, active compounds read low 1.03 | locus YKR091W, strain srl3, active compounds read low 1.03 | locus YLL001W, strain dnm1, active compounds read low 1.04 | locus YLL026W, active compounds read low 1.02 | locus YLL041C, strain sdh2, active compounds read low 1.03 | locus YLR027C, strain aat2, active compounds read low 1.03 | [42] 1.01 | locus YLR221C, strain rsa3, active compounds read low 1.02 | locus YLR258W, strain gsy2, active compounds read low 1.03 | locus YLR262C, strain YPT6 (second series), active compounds read low 1.03 | locus YLR320W, strain mms22, active compounds read low 1.04 | locus YLR342W, strain FKS1, active compounds read low 1.03 | locus YLR357W, strain rsc2, active compounds read low 1.02 | locus YLR370C, strain arc18, active compounds read low 1.03 | locus YLR384C, strain iki3, active compounds read low 1.02 | locus YML120C, strain ndi1, active compounds read low 1 | locus YMR058W, strain fet3, active compounds read low 1.03 | locus YMR125W, strain sto1, active compounds read low 1.04 | locus YMR129W, active compounds read low 1.02 | locus YMR205C, strain PFK2, active compounds read low 1.05 | locus YMR231W, strain pep5, active compounds read low 1.03 | locus YNL071W, strain lat1, active compounds read low 1.03 | [52] 0.934 | locus YNL209W, strain ssb2, active compounds read low 1.02 | locus YNL248C, strain rpa49, active compounds read low 1 | locus YNL322C, strain KRE1 (second series), active compounds read low 1.03 | locus YNR049C, strain mso1, active compounds read low 1.03 | locus YOR001W, strain rrp6, active compounds read low 0.999 | locus YOR070C, strain gyp1, active compounds read low 1.02 | locus YOR080W, strain dia2, active compounds read low 1.03 | locus YOR083W, strain WHI5, active compounds read low 1.01 | locus YOR106W, strain vam3, active compounds read low 1.03 | [60] 1.03 | locus YOR265W, strain rbl2, active compounds read low 1.03 | locus YOR270C, strain vph1, active compounds read low 1.06 | locus YOR290C, strain snf2, active compounds read low 0.989 | locus YPL051W, strain arl3, active compounds read low 1.01 | locus YPL078C, strain atp4, active compounds read low 1.02 | locus YPL106C, strain sse1, active compounds read low 1.05 | locus YPL240C, strain hsp82, active compounds read low 1.03 | [66] 0.984
